# Compound activity deposited in PubChem BioAssay by National Center for Advancing Translational Sciences (NCATS).
# The list is not random: actives were taken first. Their share in the collection is about 19%.
# IL-1B inflam inh – qHTS for Inhibitors of Inflammasome Signaling: IL-1-beta AlphaLISA Primary Screen. THP-1 LPS/ATP IL-1B secretion, AlphaLISA, 16 h; stronger effect = lower value. activity change, % at 57.5 µM. 4.7% of 360,000 active; in the data active = activity change below about -50%; inconclusive = mostly about -30% to -49%
#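 Secreted IL-1B measured by AlphaLISA bead assay after 16 h compound exposure of THP-1 cells; compounds (final up to 57.5 uM) added 1 h before LPS (250 ng/mL) and ATP (1.25 mM) stimulation; lower signal means less secretion.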
# Giardia killer – Small Molecules that selectively kill Giardia lamblia: qHTS | Giardia lamblia trophozoite viability | activity change, % at 7.66 µM, hits read low | 0.15% of 340,000 active | AID 540267, 2011; in the data active = activity change below about -80%; inconclusive = between about -30% and that limit;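 note: parasites exposed to compound for two days anaerobically before the ATP read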
#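 Media and compound were dispensed first, then trophozoites at 100 cells/well; plates sat 48 hrs at 37 deg C without oxygen before ATP luminescence reagent was added and read after 15-30 min at room temperature.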
# DT40 TDP1 CPT – qHTS for Inhibitors of human tyrosyl-DNA phosphodiesterase 1 (TDP1): qHTS in cells in presence of CPT; chicken DT40 Tdp1-/-;hTDP1 cells + 20 nM CPT, ATP luminescence, 48 h; Potency, µM (series often up to 46.2 µM), for inactives: at the top dose activity change, negative = growth inhibition, usual class: inhibitors; 12% of 420,000 active; AID 686979, 2013; note: potency is the fitted concentration of half-maximal effect; nearly all actives have a fitted effect of over 55% in size
#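 Chicken DT40 Tdp1-/- cells complemented with human TDP1, 400 cells/well, exposed to compounds plus 20 nM camptothecin for at least 48 h at 37 C; viability read as ATP content by CellTiter-Glo luminescence.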
# DT40 TDP1 no CPT – qHTS for Inhibitors of human tyrosyl-DNA phosphodiesterase 1 (TDP1): qHTS in cells in absence of CPT | DT40 Tdp1-/- hTDP1 cells, no CPT, ATP luminescence, 48 h | 15% of 420,000 active | AID 686978, 2013 | Potency, µM (highest dose often 46.2 µM), for the others: top-dose activity change, negative = growth inhibition, usual class: inhibitors; note: potency is the fitted concentration of half-maximal effect; nearly all actives have a fitted effect of over 55% in size
#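 No-CPT arm: Tdp1-/-;hTDP1 DT40 cells (400/well) plus compounds, incubated ≥48 hr at 37 °C. Readout CellTiter-Glo luminescence.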
# TDP1 inh – qHTS Assay for Inhibitors of Tyrosyl-DNA Phosphodiesterase (TDP1). Potency, µM (doses to about 130 µM), inactives show at the highest dose activity change, negative = inhibition, usual class: inhibitors. Tyrosyl-DNA phosphodiesterase 1 (Homo sapiens), Q9NUW8. AID 485290, 2010. recombinant TDP1, AlphaScreen DNA substrate cleavage. 0.28% of 350,000 active; note: potency is the fitted concentration of half-maximal effect; nearly all actives have a fitted effect of over 40% in size
# Target sequence (Q9NUW8 whole entry, looked up): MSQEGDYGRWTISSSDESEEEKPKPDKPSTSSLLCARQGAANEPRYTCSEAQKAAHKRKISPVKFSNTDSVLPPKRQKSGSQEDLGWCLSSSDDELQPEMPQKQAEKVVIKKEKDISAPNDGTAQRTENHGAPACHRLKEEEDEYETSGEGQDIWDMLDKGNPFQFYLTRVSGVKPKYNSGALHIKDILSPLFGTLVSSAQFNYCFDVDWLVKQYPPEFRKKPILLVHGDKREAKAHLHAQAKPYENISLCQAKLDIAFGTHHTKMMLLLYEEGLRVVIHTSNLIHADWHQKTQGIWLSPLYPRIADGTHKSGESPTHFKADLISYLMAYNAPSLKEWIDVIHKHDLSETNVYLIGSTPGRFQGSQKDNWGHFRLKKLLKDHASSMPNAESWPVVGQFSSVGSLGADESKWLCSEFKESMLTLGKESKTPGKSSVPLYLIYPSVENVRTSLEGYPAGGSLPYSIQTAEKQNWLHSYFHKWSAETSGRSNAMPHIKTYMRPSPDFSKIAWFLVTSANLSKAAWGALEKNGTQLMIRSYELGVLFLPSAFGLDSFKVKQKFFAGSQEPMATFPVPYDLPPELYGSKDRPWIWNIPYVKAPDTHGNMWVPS
#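 Recombinant human Tdp1 (E. coli-expressed, 1 nM final) preincubated with compounds 15 min at room temperature, then 5'-biotin/3'-phosphotyrosine-FITC DNA substrate (15 nM final) added for 5 min. AlphaScreen beads (10 ug/ml final) added 10 min; cleavage lowers signal.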
# ELG1 repair inh – qHTS screen for small molecules that inhibit ELG1-dependent DNA repair in human embryonic kidney (HEK293T) cells expressing luciferase-tagged ELG1; HEK293T ELG1-luciferase reporter, luminescence, 16 h; DNA damage induced by 5-fluorouridine; Potency, µM (doses to about 46.1 µM), without a hit: at the highest dose activity change, negative = inhibition, most hits filed as inhibitors; 2.3% of 330,000 active; AID 504467, 2011; note: potency is the fitted concentration of half-maximal effect; nearly all actives have a fitted effect of over 55% in size
#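 Overnight (16 hr) co-exposure of 2,000 cells/well to 5-fluorouridine and compound at 37 °C preceded detection. Luciferase was quantified via ONE-Glo luminescence; loss of signal denotes inhibition.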
# * marks the source's active call; other numbers are inactive results; ? = inconclusive; . = no result shown; [ ] = remark or other dose. Unless noted, calls come from the whole dose curve; as a rule, active = well fitted curve in the direction sought with a large enough effect; inconclusive = small, poorly fitted or top-dose-only effect, or another doubt; inactive = no such curve, though single readings can be large; an effect the other way counts as inactive or inconclusive. % is set by controls: 0 for no effect and ±100 for the full control effect.
SMILES,IL-1B inflam inh,Giardia killer,DT40 TDP1 CPT,DT40 TDP1 no CPT,TDP1 inh,ELG1 repair inh
Cc1cc(C)c(N=C2C(=O)Nc3ccccc32)c(C)c1,30,34,-14%,-27%,.,?
CC[N+](CC)(CC)CCOc1ccc(/C=C/c2ccccc2)cc1,27,-20,4.6µM*,2.6µM*,6%,-19%
O=C(COc1ccc2c(c1)OCO2)Nc1nccs1,-14,13,-4%,-25%,2%[0.0935 µM],?
COCCNC(=O)CSc1nc2cc3c(cc2c(=O)n1CCCC(=O)NCc1ccc2c(c1)OCO2)OCO3,.,.,14%,-18%,4%,.
CCCc1ccc(S(=O)(=O)N2CCN(C(C)C(=O)NCc3ccccc3)CC2)cc1 (stereo unspecified),18,5,?,?,-4%,-7%
COc1ccccc1OCC(=O)Nc1ccc(S(=O)(=O)N2CCCCCC2)cc1,-4,9,?,?,-4%,?
CNC(=O)C[C@H]1C(=O)N(CCc2ccccc2)C[C@@H]1c1ccc(OC)cc1,-1,.,-10%,-18%,.,.
COc1ccc(OC)c(C(=O)c2ccc(C(=O)N3CCCCC3)cc2)c1,14,5,-24%,?,3%,-1%
Cc1ccc(S(=O)(=O)N2CCCCC2)cc1NC(=O)c1ccccn1,-6,3,?,-30%,1%,-8%
O=C1NC2(CCCCCC2)C(=O)N1Cc1cccc(Cl)c1,27,-5,-3%,-13%,.,-1%
CN(C)c1cc[n+](CC(=O)Nc2ccc(Cl)c([N+](=O)[O-])c2)cc1,-7,1,?,?,.,9%
CCCCCCN1C[C@H](n2cc(C3CC3)nn2)[C@@H](O)C[C@@H]1c1ccc(OC)cc1,3,.,?,21µM*,.,.
O=C1C(NS(=O)(=O)c2cccs2)=C(N2CCN(Cc3ccccc3)CC2)C(=O)c2ccccc21,5,-11,?,16µM*,.,23µM*
Nc1nc2ccccc2n1CCOc1ccc(F)cc1,-51*,-5,?,23µM*,.,-25%
Cc1cccc(OCC2Cn3c(nc4c3c(=O)[nH]c(=O)n4C)O2)c1 (stereo unspecified),23,-15,?,10µM*,.,?
COc1ccc(CNCCCSc2ncccn2)cc1OC,-8,1,1%,-18%,.,3%
O=C1NC(Cc2ccc(O)cc2)c2nc3cc(Cl)ccc3c(=O)n2-c2cc(Cl)ccc21 (stereo unspecified),-71*,21,?,?,.,.
O=C(Nc1ccc(F)c(F)c1)c1cc(S(=O)(=O)N2CCc3ccccc32)ccc1F,.,.,10µM*,10µM*,5%,.
O=C(COC(=O)C1CCC(N2C(=O)C3C4CCC(C4)C3C2=O)CC1)c1ccc(F)cc1 (stereo unspecified),21,20,0%,-2%,10%,-6%
Cc1ccccc1NC(=O)c1ccc(C)c(S(=O)(=O)N2CCN(C)CC2)c1,0,7,-5%,19%,2%,5%
CN(C)C1=NCCN1CCc1ccccc1,-5,2,-2%,?,-5%,15%
CCCCNC(=O)C1(C)CCN1Cc1cc(C)ccc1C (stereo unspecified),0,.,23µM*,?,.,.
Cc1ccccc1C(=O)NCCc1sc(-c2ccc(Cl)cc2)nc1C,.,.,-23%,?,7%,.
O=C(CC1SC(N2CCOCC2)=NC1=O)Nc1cc([N+](=O)[O-])ccc1Cl (stereo unspecified),6,-18,0%,9%,-5%,-7%
O=C(Nc1ccc2c(c1)nc1n2CCN(Cc2ccccc2)C1)NC1CCCCC1,-12,-10,?,21µM*,4%,?
SMILES,IL-1B inflam inh,Giardia killer,DT40 TDP1 CPT,DT40 TDP1 no CPT,TDP1 inh,ELG1 repair inh
Nc1[nH]c(C(=O)c2ccccc2)c(-c2ccccc2C(F)(F)F)c1C(=O)NCCc1c[nH]c2ccccc12,-1,.,?,?,.,.
COc1ccc(OC)c(NC(=O)C(=O)N/N=C(\C)CC(=O)Nc2ccc(Cl)cn2)c1,6,12,0%,28%,4%,20%
CC1(C)CC2CC(C)(CN2S(=O)(=O)c2ccc(C(=O)Nc3ccc(Cl)c(S(=O)(=O)N4CCOCC4)c3)cc2)C1 (stereo unspecified),27,-6,3.3µM*,3.7µM*,4%,1%
O=C(NCc1ccco1)/C(=C\C=C\c1ccccc1)NC(=O)c1ccccc1Br,0,-5,-16%,?,4%,23µM*
O=C(C1CCCN(S(=O)(=O)c2ccc(F)cc2)C1)N1CCCCC1 (stereo unspecified),32,-14,-15%,23µM*,3%,15%
CC1(C)C(=O)OC(C(=O)c2ccccc2)C2(CCCCC2)C1=O (stereo unspecified),25,6,2%,0%,-4%,5%
CCOC(=O)C(=CNc1cc(C(F)(F)F)ccc1N1CCOCC1)C(=O)OCC,-53*,6,?,16µM*,6%,?
CC1=C(c2ccccc2)C(=S)NC(C)(C)C1,30,28,-13%,-10%,.,1%
COc1ccc2c(c1-c1c3c(cc(Br)c1OC)CCCC3)CCCC2,.,.,.,.,7%,.
CCOC(=O)Cc1csc(NC(=O)CSc2ncnc3c2cnn3-c2ccc(OC)cc2)n1,2,4,?,15µM*,8%,?
COc1ccc(F)cc1S(=O)(=O)NCCc1sc2nc(-c3ccc(F)cc3)nn2c1C,.,.,?,?,0%,.
CCOCCn1ccc2c(OCC(=O)Nc3ccccc3OC)cccc2c1=O,-60*,3,?,?,4%,?
C/C(=N\NC(=O)c1ccccc1)C1C2C=CC(C2)C1(C)C (stereo unspecified),?,-1,-11%,?,3%[56.1 µM],-5%
S=C(NNc1cccc(Cl)c1)NC1CCCCC1,-108*,21,?,?,10%,?
CCCCN1CC(c2nc3ccccc3n2CCCCOc2c(C)cccc2C)CC1=O (stereo unspecified),.,.,12µM*,7.3µM*,3%,.
CN1/C(=C\C(=O)COC(=O)c2nccnc2N)C(C)(C)c2ccccc21,6,3,?,?,.,-26%
COc1ccccc1N1CCN(C(=O)C2CCN(S(=O)(=O)Cc3ccccc3)CC2)CC1,.,.,?,?,9%,.
Cc1cc(NC(=O)c2cn(C3CCCCC3)c(=O)c3c2c2ccccc2n3C)no1,-3,-16,?,23µM*,5%,?
